Laboratory results from the antibiotic and cytotoxicity screens of Wong et al. (2023).
Hit rate of the full screen: of about 39,000 compounds, about 500 (1.3%) were called active. Many of the other results were omitted from the sample, so actives are more common in it than they were.

System: S. aureus RN4220
Experiment: growth inhibition call (relative growth <= 0.2)
Conditions: 50 µM

Growth inhibition call, inactive:
C[C@H]1CN([C@@H](C)CO)C(=O)Cc2cc(NS(=O)(=O)c3cn(C)cn3)ccc2O[C@@H]1CN(C)S(C)(=O)=O
Nc1ncn(C[C@@H](O)CO)c2nc(Br)nc1-2
C[C@@H]1CN([C@H](C)CO)C(=O)Cc2cc(NC(=O)CCN3CCOCC3)ccc2O[C@@H]1CN(C)C(=O)Nc1ccc2c(c1)OCO2
Cc1noc(C)c1NC(=O)Nc1ccc2c(c1)CC(=O)N([C@H](C)CO)C[C@H](C)[C@H](CN(C)S(=O)(=O)c1cccs1)O2
Cc1cc(C)c(-c2ccc(NC(=O)[C@H](Cc3ccc(C(=O)NCCS(=O)(=O)O)cc3)c3ccc(-c4ccc(C(C)(C)C)cc4)cc3)cc2)c(C)c1
C[C@@H]1CCCCO[C@@H](CN(C)S(=O)(=O)c2ccc(Cl)cc2)[C@H](C)CN([C@H](C)CO)C(=O)c2cc(NS(=O)(=O)c3ccccc3)ccc2O1
C[C@H]1CN([C@@H](C)CO)C(=O)c2cccc(NC(=O)Nc3ccc4c(c3)OCO4)c2O[C@H]1CN(C)C(=O)Nc1cccc2ccccc12
COCC(=O)N1C[C@]2(C1)CN([C@@H](CO)c1[nH]c3cc(ccc3c12)OC)S(=O)(=O)C
C=C1C[C@@]23CC[C@@H]4[C@@](C)(CCC[C@@]4(C)C(=O)OC)[C@H]2CC[C@@H]1C3
CO[C@@H]1[C@@H](O[C@@H]2O[C@H](C)[C@@H](O[C@H]3C[C@@](C)(O)[C@@H](OC(=O)CC(C)C)[C@H](C)O3)[C@H](N(C)C)[C@H]2O)[C@@H](CC=O)C[C@@H](C)[C@@H](O)/C=C/C=C/CC(C)OC(=O)C[C@H]1OC(C)=O (stereo not given in full)
NCC1OC(OC2C(CO)OC(OC3C(O)C(N)CC(N)C3OC3OC(CN)C(O)C(O)C3N)C2O)C(N)C(O)C1O.O=S(=O)(O)O.O=S(=O)(O)O.O=S(=O)(O)O (stereo not given)
CN(C)C(=O)C[C@@H]1CC[C@@H](NC(=O)C2CC2)[C@@H](CO)O1
CN(C)CC(=O)N[C@H]1CC[C@@H](CC(=O)O)O[C@H]1CO
CCNC1CC(N)C(OC2OC(CN)=CCC2N)C(O)C1OC1OCC(C)(O)C(NC)C1O.O=S(=O)(O)O.O=S(=O)(O)O (stereo not given)
CC1=C(C(=O)O)N2C(=O)[C@@H](NC(=O)[C@H](N)C3=CCC=CC3)[C@H]2SC1
CC1(C)[C@H](C(=O)O)N2C(=O)C[C@H]2S1(=O)=O
CC(C)c1onc(-c2c(Cl)cccc2Cl)c1COc1ccc(C=Cc2cccc(C(=O)O)c2)c(Cl)c1
COc1ccc(S(=O)(=O)N(C)C[C@@H]2Oc3ccc(NC(=O)CCN4CCOCC4)cc3CC(=O)N([C@@H](C)CO)C[C@H]2C)cc1
Cc1ccc(S(=O)(=O)Nc2ccc3c(c2)C(=O)N([C@H](C)CO)C[C@@H](C)[C@@H](CN(C)C(=O)CCC(F)(F)F)OCCCC[C@H](C)O3)cc1
O=C(C[C@H]1CC[C@@H]2[C@H](COC[C@@H](O)CN2C(=O)Nc2cccc(F)c2)O1)NCCCN1CCOCC1
COc1ccc([C@@H](NC(=O)C2CCN(CCOc3ccc(Cl)cc3Cl)CC2)c2ccco2)cc1
O=C1NCC(=O)N2[C@@H]1C[C@@H](C(=O)O)[C@H]2c1ccc(O)cc1
COc1cccc(-c2cnc3c(c2)C(=O)N([C@H](C)CO)C[C@H](C)[C@H](CN(C)S(=O)(=O)c2cn(C)cn2)O3)c1
C[C@@H]1CN([C@@H](C)CO)C(=O)c2cc(NC(=O)Nc3ccc(C(F)(F)F)cc3)ccc2O[C@@H](C)CCCCO[C@H]1CN(C)C(=O)C1CCCCC1
C[C@H]1CN([C@@H](C)CO)C(=O)c2cc(NC(=O)C3CC3)ccc2O[C@H]1CN(C)C(=O)Nc1ccc2c(c1)OCO2
Cc1ccc(NC(=O)c2ccc(CN3CC[C@H](N(C)C)C3)c(C(F)(F)F)c2)cc1Nc1nccc(-c2cncnc2)n1
CC1CCc2c(N3CCC(O)CC3)c(F)cc3c(=O)c(C(=O)O)cn1c23 (stereo not given)
Clc1ccc(CSC(Cn2ccnc2)c2ccc(Cl)cc2Cl)cc1.O=[N+]([O-])O (stereo not given)
Nc1cc(=O)[nH]c(=O)n1-c1ccc(Cl)cc1
COCC#Cc1ccc([C@H]2[C@@H](CO)N3C(=O)CN(C(=O)c4ccncc4)C[C@H]23)cc1
COCCOC(=O)N1C(=O)[C@@]2(c3cc(C#Cc4ccc(OC)cc4)ccc31)[C@H](C(=O)N1CCc3cc(OC)c(OC)cc3C1)[C@H]1C(=O)O[C@H](c3ccccc3)[C@H](c3ccccc3)N1[C@@H]2c1ccc(O)cc1
C[C@H](CO)N1C[C@H](C)[C@H](CN(C)S(=O)(=O)c2ccccc2)Oc2ccc(NS(C)(=O)=O)cc2CC1=O
C[C@@H]1CCCCO[C@@H](CN(C)C(=O)Nc2ccccc2)[C@@H](C)CN([C@H](C)CO)C(=O)c2cc(NC(=O)Cc3ccccc3)ccc2O1
O=C(C[C@@H]1CC[C@H]2[C@@H](COC[C@@H](O)CN2C(=O)Nc2cccc(Cl)c2)O1)NCc1ccccc1F
C[C@H]1CN([C@@H](C)CO)C(=O)c2cc(NC(=O)Nc3ccc(C(F)(F)F)cc3)ccc2O[C@@H]1CN(C)CC1CCCCC1
C[C@@H]1CN([C@@H](C)CO)C(=O)c2cc(NC(=O)Nc3ccc(C(F)(F)F)cc3)ccc2O[C@@H]1CN(C)C(=O)Nc1ccc2c(c1)OCO2
Cc1noc(C)c1S(=O)(=O)N(C)C[C@H]1OCCCC[C@@H](C)Oc2ccc(NS(C)(=O)=O)cc2C(=O)N([C@@H](C)CO)C[C@H]1C
CCS(=O)(=O)Nc1ccc2c(c1)C(=O)N(C)[C@H]1CC[C@@H](CC(=O)N3CCN(C)CC3)O[C@@H]1CO2
Cc1cc(NN)nc(SCC(=O)NN)n1
C[C@@H]1CN([C@@H](C)CO)C(=O)c2cccc(NC(=O)CCCCCC(=O)Nc3ccccc3N)c2O[C@@H]1CN(C)C(=O)Nc1ccc(F)cc1
CN(C)C1C(O)=C(C(N)=O)C(=O)C2(O)C(O)=C3C(=O)c4c(O)ccc(Cl)c4C(O)C3CC12.Cl (stereo not given)
Cc1cc(Cl)ccc1OCCN1CCN(C(=O)[C@H]2CC[C@@H](N)C2)CC1
C[C@@H]1CN([C@H](C)CO)C(=O)c2cc(NC(=O)Nc3ccc4c(c3)OCO4)ccc2O[C@@H]1CN(C)Cc1ccc(C(F)(F)F)cc1
CCCN(C)C[C@H]1OCCCC[C@@H](C)Oc2ccc(NC(=O)Nc3ccc(C(F)(F)F)cc3)cc2C(=O)N([C@@H](C)CO)C[C@H]1C
CC(C)NC(=O)N(C)C[C@@H]1Oc2ccc(NC(=O)Nc3ccc4c(c3)OCO4)cc2CC(=O)N([C@@H](C)CO)C[C@H]1C
Nc1ccc(/C=C/C(=O)NCc2cc3cc(-c4ccc(C(=O)N5CCC(F)(F)CC5)cc4)cc(-c4ccc(F)cc4)c3o2)cn1
Cc1cc(C(=O)Nc2cccc3c2O[C@H](CN(C)C(=O)NC(C)C)[C@@H](C)CN([C@H](C)CO)C3=O)n(C)n1
C[C@H]1CN([C@@H](C)CO)S(=O)(=O)c2ccc(C#CC3(O)CCCC3)cc2O[C@H]1CN(C)C(=O)Cc1ccccc1
CC1=C(/C=C/C(C)=C/C=C/C(C)=C/C=C/C=C(C)/C=C/C=C(C)/C=C/C2=C(C)CCCC2(C)C)C(C)(C)CCC1
CC[C@H](C)[C@H]1O[C@]2(C=C[C@@H]1C)C[C@@H]1C[C@@H](C/C=C(\C)[C@@H](O[C@H]3C[C@H](OC)[C@@H](O[C@H]4C[C@H](OC)[C@@H](NC(C)=O)[C@H](C)O4)[C@H](C)O3)[C@@H](C)/C=C/C=C3\CO[C@@H]4[C@H](O)C(C)=C[C@@H](C(=O)O1)[C@]34O)O2
C[C@@H](O)[C@H]1C(=O)N2C(C(=O)O)=C(SCCNC=N)C[C@H]12
CC(C)NC(=O)N[C@@H]1CC[C@H](CCN)O[C@@H]1CO

Growth inhibition call, active:
COc1ccc(/C=C/CN2CCC(C(=O)N[C@@H](c3ccc(-c4ccccc4)cc3)c3cnccn3)CC2)cc1
O=C(CCCCC(=O)N/N=C/c1cc(I)cc(I)c1O)NO
CN[C@@H]1[C@@H](C)O[C@@H](O[C@H]2[C@H](C)O[C@@H](O[C@@H]3/C(C)=C/C[C@@H]4C[C@@H](C[C@]5(C=C[C@H](C)[C@@H](C(C)C)O5)O4)OC(=O)[C@@H]4C=C(C)[C@@H](O)[C@H]5OC/C(=C\C=C\[C@@H]3C)[C@]54O)C[C@@H]2OC)C[C@H]1OC
COC12C(COC(N)=O)C3=C(C(=O)C(C)=C(N)C3=O)N1CC1NC12 (stereo not given)
CC[C@@H]1OC(=O)[C@@H](C)[C@H](O[C@H]2C[C@@](C)(OC)[C@@H](O)[C@H](C)O2)[C@@H](C)[C@H](O)[C@@](C)(O[C@@H]2O[C@H](C)C[C@H](N(C)C)[C@H]2O)C[C@H](C)C(=O)[C@@H](C)[C@H](O)[C@@]1(C)O
CCCC[C@@H](C)/C=C(C)/C=C(\C)C(=O)NC1=C[C@@](O)(/C=C/C=C/C=C/C(=O)NC2C(=O)CCC2=O)[C@@H]2O[C@@H]2C1=O
N[C@@H]1[C@H]2CN(c3nc4c(cc3F)c(=O)c(C(=O)O)cn4-c3ccc(F)cc3F)C[C@@H]12
CC1COC2=C1C(=O)C(=O)c1c2ccc2c1CCCC2(C)C (stereo not given)
C[C@@H]1CN([C@H](C)CO)C(=O)CCCn2nncc2CO[C@H]1CN(C)C(=O)Nc1cccc(C(F)(F)F)c1
CCN1CCN(C(=O)NC(C(=O)NC2C(=O)N3C2SC(C)(C)C3C(=O)[O-])c2ccccc2)C(=O)C1=O.[Na+] (stereo not given)
CO[C@@H]1CN(C)C(=O)c2ccc(NC(=O)C3CCOCC3)cc2OC[C@@H](C)N(C(=O)Nc2ccc(C(F)(F)F)cc2)C[C@H]1C
N[C@@H](C(=O)N[C@@H]1C(=O)N2C(C(=O)O)=C(Cl)CC[C@H]12)c1ccccc1
O=C(C[C@@H]1CC[C@H]2[C@@H](COC[C@H](O)CN2C(=O)Nc2ccc(C(F)(F)F)cc2)O1)NCCc1ccncc1
O=C(C[C@H]1CC[C@@H]2[C@H](COC[C@H](O)CN2S(=O)(=O)c2ccc(Cl)cc2)O1)NCC1CCCCC1
Cc1cc(O)c(C(=O)NC(C(=O)NC2C(=O)N3C(C(=O)O)=C(CSc4nnnn4C)CSC23)c2ccc(O)cc2)cn1 (stereo not given)
O=C(C[C@@H]1CC[C@@H]2[C@H](COC[C@@H](O)CN2C(=O)Nc2cccc(Cl)c2)O1)NCCCN1CCOCC1
CCC1OC(=O)C(C)C(OC2CC(C)(OC)C(O)C(C)O2)C(C)C(OC2OC(C)CC(N(C)C)C2O)C(C)(OC)CC(C)C(=O)C(C)C(O)C1(C)O (stereo not given)
CC(C)=CCC[C@]1(C)[C@@H](CC=C(C)C)C[C@]2(CC=C(C)C)C(=O)C(CC=C(C)C)=C(O)[C@@]1(C(=O)C(C)C)C2=O
